Source: PubChem BioAssay AID602139 (NMMLSC, 2011)
This is one part of the list. Values without a mark were called inactive. Rule as the data show it: active = inhibition above about 32%; inactive = the rest.

System: Botulinum neurotoxin type A light chain protease (Clostridium botulinum A str. ATCC 3502)
Assay: BoNT/A light chain protease inhibitors, confirmation, biochemical, flow cytometry, cherry pick 1 (AID 602139)
Conditions: multiplex microsphere protease assay, at 10 µM, stronger effect = higher value

Row | SMILES | inhibition [%]
1 | COc1ccc(C(=O)Nc2nc(-c3ccc(OC)cc3)c(-c3ccc([N+](=O)[O-])cc3)s2)cc1 | 15.9
2 | COc1cc(C(=O)NCc2ccc3c(c2)cc(C)n3C)cc(OC)c1OC | -0.1
3 | Cc1c(NC(=O)c2cccnc2)c(=O)n(-c2ccccc2)n1C | 0.8
4 | CCOCCn1c(-c2ccccc2)nc2ccccc21 | -0.1
5 | Cc1cc(S(=O)(=O)NC2CCCC2)ccc1-n1cnnn1 | 0.3
6 | COc1ccc(N(CC(=O)NCCSCc2cccc(Cl)c2)S(C)(=O)=O)cc1 | 1
7 | COc1ccccc1-n1c(-c2cc(-c3ccco3)[nH]n2)n[nH]c1=S | 1.5
8 | CCOc1ccc(NC(=O)CC(Cc2ccc(Cl)cc2)C(=O)O)cc1 (configuration not stated) | -0.4
9 | COc1ccccc1C1CCN(C(=S)Nc2ccc(Br)cc2)CC1 | 0.8
10 | CC1CCc2c(sc3nc4n(c(=O)c23)CCS4)C1 (configuration not stated) | 0.4
11 | CN(C(=O)c1ccccn1)c1nnc(-c2ccccn2)s1 | -1.1
12 | O=C(O)c1cc(S(=O)(=O)NC2CCCc3ccccc32)ccc1O (configuration not stated) | 0.7
13 | CCN1CCN(C(C(=O)NC2CCCC2)c2cc3c(cc2[N+](=O)[O-])OCO3)CC1 (configuration not stated) | -0.8
14 | CN1CCN(c2ccc(NC(=O)c3ccccc3)cc2)CC1 | 1.8
15 | Nc1ccccc1Sc1cc(Cl)nnc1Cl | -0.2
16 | COc1ccccc1CNC(=O)C1Cc2ccccc2C(=O)O1 (configuration not stated) | -0.4
17 | Cc1ccc(C(=O)COc2cccc(NC(=O)c3ccco3)c2)cc1 | -0.4
18 | CC(=O)c1cccc(NC(=O)N2CCCC2C(=O)NCCc2ccccc2)c1 (configuration not stated) | 1.9
19 | COc1ccc(Br)cc1CNCCc1cccc(Cl)c1 | 1.5
20 | COc1ccc(NS(=O)(=O)c2cc(C(=O)Nc3ccccc3C(=O)O)ccc2C)cc1 | 0.6
21 | CC1CCN(C(=O)c2ccc(S(=O)(=O)Cc3cc(F)ccc3F)c([N+](=O)[O-])c2)CC1 | 0.4
22 | CCOc1nnc(C)c2c(C)n(-c3cccc(Cl)c3)nc12 | -6.5
